In PubChem BioAssay (NCATS):
Where “and” joins values, the source holds several entries; their conditions need not be identical. Equal entries are not always repeated. Records with an inconclusive call do not appear. Calls of active or inactive are those of the source. Calls follow the shape of the dose curve; as a rule, active = well fitted curve in the direction sought with a large enough effect; inconclusive = small, poorly fitted or top-dose-only effect, or another doubt; inactive = no such curve, though single readings can be large; an effect the other way counts as inactive or inconclusive.

Assay: qHTS of pediatric cancer cell lines to identify multiple opportunities for drug repurposing: Confirmatory screen for Rh41 cells (AID 1347123);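 also: 48 h compound exposure; nearly all actives have a fitted effect of over 60% in size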
Conditions: Rh41 rhabdomyosarcoma cells, viability/cytotoxicity qHTS; series mostly up to 45.9 µM
Method in brief: (§1)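 Viability after 48 h compound treatment at 37C, 500-1,000 cells/well, read as ATP luminescence with CellTiter-Glo. Primary screens used 11-point (MIPE, 0.78 nM-46 µM) or 8-point (NPC, 0.59 nM-46 µM) final concentrations; follow-up screens used 11-point dilutions.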
Potency is read from the fitted curve at half-maximal effect.

| Structure (SMILES) | Potency |
| --- | --- |
| OC[C@H]1O[C@@H](n2cnc3c2NC=NC[C@@H]3O)C[C@H]1O | inactive |
| CO[C@H]1C=CC=C(C)C(=O)NC2=CC(=O)C(NCCN(C)C)=C(C[C@@H](C)C[C@H](OC)[C@@H](O)[C@@H](C)C=C(C)[C@@H]1OC(N)=O)C2=O | 7.37 µM (active) |
| COc1cc(N2CCC(N3CCN(C)CC3)CC2)ccc1Nc1ncc(Cl)c(Nc2ccccc2S(=O)(=O)C(C)C)n1 | 0.329 µM (active) |
| Nc1ncnc2c1ncn2[C@@H]1O[C@@H](CO)[C@H](O)[C@H]1O | inactive |
| O=C(O)c1ccc(-c2c[nH]c3ncc(-c4ccccc4)cc23)cc1C1CCCC1 | inactive |
| COc1ccc(-c2nc(N3CCOCC3)c3sc(CN(C)c4ncc(C(=O)NO)cn4)cc3n2)cn1 | 0.414 µM (active) |
| CC1(C)O[C@H]2C[C@@H]3[C@H]4CCC5=CC(=O)C=C[C@]5(C)[C@@]4(F)[C@@H](O)C[C@]3(C)[C@]2(C(=O)CO)O1 | inactive |
| CC1(C)S[C@H]2[C@H](NC(=O)[C@@H](N)c3ccc(O)cc3)C(=O)N2[C@@H]1C(=O)O | inactive |
| CCc1ccc(OCc2ccccc2C(=O)Nc2ccc3nc(C)cc(N)c3c2)cc1 | 9.27 µM (active) |
| O=c1cc(-c2ccc(O)cc2)oc2cc(O)cc(O)c12 | inactive |
| COc1cc2ncnc(Nc3ccc(F)c(Cl)c3)c2cc1OCCCN1CCOCC1 | 26.9 µM (active) |
| CN(C)C1CCN(C(=O)c2ccc(NC(=O)Nc3nc(N4CCOCC4)nc(N4CCOCC4)n3)cc2)CC1 | 0.0827 µM (active) |
| CC[C@]1(O)C[C@@H]2CN(CCc3c([nH]c4ccccc34)[C@@](C(=O)OC)(c3cc4c(cc3OC)N(C)[C@H]3[C@@](O)(C(=O)OC)[C@H](OC(C)=O)[C@]5(CC)C=CCN6CC[C@]43[C@@H]65)C2)C1 | 82.7 nM (active) and 104 nM (active) |
| CO[C@H]1C(=O)[C@]2(C)[C@@H](OC)C[C@H]3OC[C@@]3(OC(C)=O)[C@H]2[C@H](OC(=O)c2ccccc2)[C@]2(O)C[C@H](OC(=O)[C@H](O)[C@@H](NC(=O)OC(C)(C)C)c3ccccc3)C(C)=C1C2(C)C | 0.0165 µM (active) |
| NS(=O)(=O)c1cccc2c1C(=O)c1cccc(O)c1C2=O | 0.657 µM (active) |
| O=C1c2ccccc2-[n+]2ccc3c([nH]c4ccccc43)c21 | 2.08 µM (active) |
| C=C1C(=O)[C@@]23C(CC[C@@H]1[C@H]2O)[C@@]12CO[C@]3(O)[C@@H](O)[C@@H]1C(C)(C)CC[C@@H]2O (some centres not stated) | 2.93 µM (active) |
| O=C1NC(=O)C(=Cc2ccc3c(c2)OC(F)(F)O3)S1 | inactive |
| CC(=O)Nc1ccc([C@H](C)C(=O)Nc2ncc(C(C)C)s2)cc1 | 9.27 µM (active) |
| O=C1C(Cl)=C(NCCN2CCOCC2)C(=O)c2ncccc21 | 1.17 µM (active) |
| CC(C)n1nc(-c2ccc3oc(N)nc3c2)c2c(N)ncnc21 | 0.0293 µM (active) |

Assay: qHTS of pediatric cancer cell lines to identify multiple opportunities for drug repurposing: Confirmatory screen for RD cells (AID 1347124);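 also: cells exposed to compound for 48 h before viability readout; nearly all actives have a fitted effect of over 65% in size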
Conditions: RD rhabdomyosarcoma cell viability; series mostly up to 45.9 µM
Method in brief: as §1

| Structure (SMILES) | Potency |
| --- | --- |
| OC[C@H]1O[C@@H](n2cnc3c2NC=NC[C@@H]3O)C[C@H]1O | inactive |
| CO[C@H]1C=CC=C(C)C(=O)NC2=CC(=O)C(NCCN(C)C)=C(C[C@@H](C)C[C@H](OC)[C@@H](O)[C@@H](C)C=C(C)[C@@H]1OC(N)=O)C2=O | inactive |
| COc1cc(N2CCC(N3CCN(C)CC3)CC2)ccc1Nc1ncc(Cl)c(Nc2ccccc2S(=O)(=O)C(C)C)n1 | 1.04 µM (active) |
| Nc1ncnc2c1ncn2[C@@H]1O[C@@H](CO)[C@H](O)[C@H]1O | inactive |
| O=C(O)c1ccc(-c2c[nH]c3ncc(-c4ccccc4)cc23)cc1C1CCCC1 | inactive |
| COc1ccc(-c2nc(N3CCOCC3)c3sc(CN(C)c4ncc(C(=O)NO)cn4)cc3n2)cn1 | 2.33 µM (active) |
| CC1(C)O[C@H]2C[C@@H]3[C@H]4CCC5=CC(=O)C=C[C@]5(C)[C@@]4(F)[C@@H](O)C[C@]3(C)[C@]2(C(=O)CO)O1 | inactive |
| CC1(C)S[C@H]2[C@H](NC(=O)[C@@H](N)c3ccc(O)cc3)C(=O)N2[C@@H]1C(=O)O | inactive |
| CCc1ccc(OCc2ccccc2C(=O)Nc2ccc3nc(C)cc(N)c3c2)cc1 | 8.27 µM (active) |
| O=c1cc(-c2ccc(O)cc2)oc2cc(O)cc(O)c12 | inactive |
| COc1cc2ncnc(Nc3ccc(F)c(Cl)c3)c2cc1OCCCN1CCOCC1 | 1.51 µM (active) |
| CN(C)C1CCN(C(=O)c2ccc(NC(=O)Nc3nc(N4CCOCC4)nc(N4CCOCC4)n3)cc2)CC1 | 0.293 µM (active) |
| CC[C@]1(O)C[C@@H]2CN(CCc3c([nH]c4ccccc34)[C@@](C(=O)OC)(c3cc4c(cc3OC)N(C)[C@H]3[C@@](O)(C(=O)OC)[C@H](OC(C)=O)[C@]5(CC)C=CCN6CC[C@]43[C@@H]65)C2)C1 | 1.17 µM (active) |
| NC1=N[C@@]2(c3cc(NC(=O)c4ccc(F)cn4)ccc3F)COC[C@@H]2CS1 | inactive |
| O=C1c2ccccc2-[n+]2ccc3c([nH]c4ccccc43)c21 | 1.65 µM (active) |
| O=C1NC(=O)C(=Cc2ccc3c(c2)OC(F)(F)O3)S1 | inactive |
| CC(=O)Nc1ccc([C@H](C)C(=O)Nc2ncc(C(C)C)s2)cc1 | 7.37 µM (active) |
| O=C1C(Cl)=C(NCCN2CCOCC2)C(=O)c2ncccc21 | 1.17 µM (active) |
| CC(C)(C(=O)NCC(F)(F)C(F)(F)F)C(=O)N[C@@H]1C(=O)Nc2ccccc2-c2ccccc21 | inactive |
| CC(=O)O[C@]1(C(C)=O)CC[C@@H]2[C@@H]3C[C@H](C)C4=CC(=O)CC[C@]4(C)[C@H]3CC[C@@]21C | inactive |
| CC(C)n1nc(-c2ccc3oc(N)nc3c2)c2c(N)ncnc21 | 0.208 µM (active) |
